Measured values from PubChem BioAssay.
Active and inactive are the calls of the source. Unless noted, the rule behind the calls is not given here.

Columns and labels:
[1] = A549 cell viability effects, profiling panel, calcein-AM fluorescence, 48 h, basal (AID 1162); details: higher = more signal; note: test concentration not given here
[2] = adipocyte viability effects, profiling panel, cell-based, 3T3-L1 adipocytes, calcein-AM fluorescence, 48 h, basal (AID 1163); details: 3T3-L1 adipocytes viability, higher = more signal; note: test concentration not given here
[3] = HepG2 cell viability effects, profiling panel, calcein-AM fluorescence, 48 h, basal (AID 1164); details: higher = more signal; note: test concentration not given here
[4] = MM1S cell viability effects, profiling panel, calcein-AM fluorescence, 48 h, basal (AID 1165); details: higher = more signal;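 note: viability of MM1S multiple myeloma cells under basal unstimulated conditions; test concentration not given here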
[5] = basal RPMI8226 viability, no added stimulus, profiling panel, cell-based, calcein-AM fluorescence, 48 h, PK04 Diversity Set (AID 1166); details: RPMI8226 myeloma viability, higher = more signal;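 note: cells grown under basal conditions without added stimulus; test concentration not given here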
[6] = basal HepG2 mitochondrial membrane potential changes, profiling panel, cell-based, JC-1 fluorescence, 24 h, 100 nL compound (AID 1167); details: higher = more signal; note: test concentration not given here
[7] = basal 3T3-L1 adipocyte mitochondrial potential changes, profiling panel, cell-based, JC-1 fluorescence, 3T3-L1 adipocytes, 24 h, 100 nL compound (AID 1168); details: JC-1 mitochondrial fluorescence, higher = more signal, called active from +8 up or from −8 down; note: test concentration not given here
[8] = basal RPMI8226 mitochondrial membrane potential changes, profiling panel, cell-based, JC-1 fluorescence, 24 h, 100 nL compound (AID 1169); details: RPMI8226 myeloma, JC-1 mitochondrial potential fluorescence, higher = more signal; note: test concentration not given here
[9] = basal MM1S mitochondrial membrane potential changes, profiling panel, cell-based, JC-1 fluorescence, 24 h, 100 nL compound (AID 1170); details: higher = more signal; note: test concentration not given here
[10] = A549 lung cancer cell viability effects, profiling panel, resazurin fluorescence, 24 h, PK04 Diversity Set (AID 1171); details: higher = more signal, called active from +8 up or from −8 down; note: test concentration not given here
[11] = HepG2 liver cancer cell viability effects, profiling panel, resazurin fluorescence, 24 h, PK04 Diversity Set (AID 1172); details: higher = more signal; note: test concentration not given here
[12] = basal S. cerevisiae growth modulation, no modifier, primary screen, OD600, strain BY4716, 24 h, basal condition (AID 1173); details: OD600, 24 h, higher = more signal, called active from +8 up or from −8 down
[13] = MM1S myeloma cell viability, profiling panel, resazurin fluorescence, basal, 24 h, PK04 Diversity Set (AID 1174); details: higher = more signal, called active from +8 up or from −8 down;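 note: MM1S multiple myeloma cell line; test concentration not given here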
[14] = biological target: Dihydroorotate dehydrogenase (quinone), mitochondrial (Plasmodium falciparum (isolate 3D7)) (UniProt Q08210); test: PfDHODH enzyme inhibitors, primary screen, biochemical, C-terminal His tag, absorbance 600 nm (AID 1175); details: DCIP absorbance 600 nm, higher = more signal, called active from +8 up or from −8 down;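 note: recombinant parasite enzyme with a five histidine tag at its C terminus; test concentration not given here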
[15] = P. aeruginosa biofilm formation inhibitors, primary screen, strain PAO1, LB-PBS medium, absorbance 600 nm (AID 1176); note: test concentration not given here; details: P. aeruginosa PAO1 growth/biofilm, A600, 12 h; higher = more signal
[16] = S. cerevisiae RM11-1a growth modifiers, primary screen, strain RM11-1a, OD600, basal, 24 h (AID 1177); details: OD600, 24 h, higher = more signal, called active from +8 up or from −8 down;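 note: cultures grown under basal conditions with no added stressor; test concentration not given here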
[17] = E. coli acrAB mutant growth effects, primary screen, E. coli filamentation inducers, strain DRC39, OD650, 24 h (AID 1178); details: higher = more signal, called active from +8 up or from −8 down;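 note: growth measured as culture turbidity by optical density at 650 nm; test concentration not given here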
[18] = E. coli acrAB mutant growth effects, primary screen, E. coli filamentation inducers, strain DRC39, OD650, 48 h (AID 1179);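 note: screen aims at cell division blockers that make cells filament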; details: E. coli DRC39 delta-acrAB growth, higher = more signal, called active from +8 up or from −8 down
[19] = RPMI8226 myeloma cell viability, profiling panel, resazurin fluorescence, basal, 24 h, PK04 Diversity Set (AID 1180); details: higher = more signal;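 note: RPMI8826 multiple myeloma cell line at 5000 cells per well; test concentration not given here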
[20] = biological target: E3 ubiquitin-protein ligase XIAP (Homo sapiens) (UniProt P98170); test: XIAP binders, primary screen, biophysical, small-molecule microarray, fluorescence 635 nm (AID 1181); details: small-molecule microarray binding, higher = more signal;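 note: score merges 667 nm emission and signal to noise over triplicate slides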
E3 ubiquitin-protein ligase XIAP (Homo sapiens), sequence (P98170 whole entry, looked up): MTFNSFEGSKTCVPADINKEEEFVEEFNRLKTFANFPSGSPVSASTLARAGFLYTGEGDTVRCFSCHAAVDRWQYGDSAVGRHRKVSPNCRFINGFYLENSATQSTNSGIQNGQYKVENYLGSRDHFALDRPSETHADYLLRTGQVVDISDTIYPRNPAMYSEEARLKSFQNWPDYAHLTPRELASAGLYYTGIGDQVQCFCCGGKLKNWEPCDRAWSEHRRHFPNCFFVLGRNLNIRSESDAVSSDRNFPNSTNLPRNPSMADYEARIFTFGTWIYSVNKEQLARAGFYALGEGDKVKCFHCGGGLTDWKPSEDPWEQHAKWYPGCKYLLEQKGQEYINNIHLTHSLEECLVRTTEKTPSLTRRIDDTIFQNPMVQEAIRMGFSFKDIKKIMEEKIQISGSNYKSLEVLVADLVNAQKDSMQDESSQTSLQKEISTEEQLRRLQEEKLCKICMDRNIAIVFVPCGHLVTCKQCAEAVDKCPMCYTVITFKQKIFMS

Dihydroorotate dehydrogenase (quinone), mitochondrial (Plasmodium falciparum (isolate 3D7)), sequence (Q08210 whole entry, looked up): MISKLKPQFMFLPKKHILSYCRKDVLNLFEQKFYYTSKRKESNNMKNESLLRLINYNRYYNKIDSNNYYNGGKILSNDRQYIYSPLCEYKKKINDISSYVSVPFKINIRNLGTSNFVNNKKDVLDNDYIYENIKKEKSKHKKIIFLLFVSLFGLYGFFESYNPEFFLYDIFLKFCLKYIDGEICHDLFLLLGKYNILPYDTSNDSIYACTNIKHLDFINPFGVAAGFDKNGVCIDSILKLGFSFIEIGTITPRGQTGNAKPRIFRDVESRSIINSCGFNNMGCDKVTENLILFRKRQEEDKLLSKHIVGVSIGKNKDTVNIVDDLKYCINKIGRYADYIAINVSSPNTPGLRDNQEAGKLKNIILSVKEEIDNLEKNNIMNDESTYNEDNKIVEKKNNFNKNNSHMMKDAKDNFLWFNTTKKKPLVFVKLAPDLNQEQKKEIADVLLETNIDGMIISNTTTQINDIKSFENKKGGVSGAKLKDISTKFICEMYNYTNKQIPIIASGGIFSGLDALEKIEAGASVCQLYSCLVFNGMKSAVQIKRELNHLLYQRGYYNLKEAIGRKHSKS

Row | SMILES | z-score [1] | z-score [2] | z-score [3] | z-score [4] | z-score [5] | z-score [6] | z-score [7] | z-score [8] | z-score [9] | z-score [10] | z-score [11] | z-score [12] | z-score [13] | composite z-score [14] | z-score [15] | z-score [16] | z-score [17] | z-score [18] | z-score [19] | composite z-score [20]
1 | Cc1cc2c(c(=O)o1)[C@@H](O)[C@H]1O[C@H]1C2=O | -0.223 | 0.374 | 0.123 | 0.65 | -1.15 | -0.352 | -0.659 (inactive) | -0.141 | 0.0583 | -0.588 (inactive) | -0.721 | -0.582 (inactive) | 0.166 (inactive) | 0.664 (inactive) | -0.67 (inactive) | 0.322 (inactive) | -0.729 (inactive) | -1.26 (inactive) | -0.535 | 0.13
2 | CC(C)=CCCC(C)=CCON=C1C[C@@H](O)[C@@H](O)[C@@H]2[C@@H]3C(=O)N(C(C)(C)C)C(=O)[C@@H]3CC[C@@H]12 | 0.0392 | 0.523 | 0.121 | -1.09 | -0.562 | -0.279 | -0.365 (inactive) | -0.231 | 0.947 | -1.03 (inactive) | -0.976 | -0.0139 (inactive) | 0.408 (inactive) | 0.661 (inactive) | 1.23 (inactive) | -0.0348 (inactive) | -0.106 (inactive) | -1.26 (inactive) | -0.11 | -0.172
3 | CCCCC#C[C@@H]1C=C[C@H](Oc2ccc(C(=O)OC)cc2)[C@@H](COC(=O)OCC)O1 | -1.07 | 0.416 | -3.26 | -3.56 | -3.46 | -0.918 | 0.281 (inactive) | -0.614 | -1.95 | 0.313 (inactive) | 0.257 | -4.46 (inactive) | -1.6 (inactive) | -0.189 (inactive) | 0.472 (inactive) | -0.37 (inactive) | -0.301 (inactive) | -0.0901 (inactive) | -1.08 | -0.194
4 | COC(=O)[C@H]1O[C@@H](c2c(OC)c(OC)c(C)c(OC)c2OC)[C@H](C)[C@@H](O)[C@H]1C | 1.2 | -0.302 | 0.825 | 1 | 1.36 | 0.438 | 0.61 (inactive) | -0.398 | -0.848 | -1.27 (inactive) | -0.617 | -0.615 (inactive) | -1.76 (inactive) | -0.0757 (inactive) | 0.417 (inactive) | 0.275 (inactive) | 0.968 (inactive) | 0.926 (inactive) | -0.456 | -0.13
5 | CC(CCN1CCCc2nc(C)c(C)cc21)=NO[C@@H](C)c1cc(-c2c(C)cc(C)cc2C)no1 | 0.91 | -0.0581 | 1.42 | -0.603 | -0.843 | 3.04 | -0.127 (inactive) | -0.0137 | -1.08 | -0.102 (inactive) | -0.616 | -1.54 (inactive) | -0.012 (inactive) | -0.837 (inactive) | 0.0525 (inactive) | 0.39 (inactive) | 0.898 (inactive) | -0.158 (inactive) | 0.378 | 0.194
6 | CO[C@@H]1COC(=O)[C@@H](C)COC(=O)[C@@H](C)NC(=O)CC=C[C@@H]1C | -0.448 | 1.25 | -1.45 | -0.539 | -1.86 | 0.2 | -0.189 (inactive) | 0.0701 | -1.48 | 0.512 (inactive) | -0.373 | -0.792 (inactive) | 1.2 (inactive) | -4.92 (inactive) | -0.136 (inactive) | -1.99 (inactive) | -0.98 (inactive) | -1.13 (inactive) | 0.635 | -0.271
7 | COc1ccc(O[C@H]2C=C[C@@H](c3ccccc3)O[C@@H]2COC(=O)CCC(C)=NOC(C)CN2CCCc3nc(C)c(C)cc32)cc1 (stereo not given in full) | 1.12 | 0.0929 | 0.919 | -1.2 | -0.63 | 1.54 | -0.0369 (inactive) | -0.455 | -1.18 | 1.21 (inactive) | 1.21 | -0.729 (inactive) | -0.317 (inactive) | -0.154 (inactive) | -0.336 (inactive) | 1.37 (inactive) | 1.09 (inactive) | 0.129 (inactive) | 0.757 | -0.127
8 | CC(C)=CCCC(C)=CCON=C1C[C@@H](O)[C@@H](O)[C@@H]2[C@@H]3C(=O)N(C(C)(C)C)C(=O)[C@@H]3CC[C@H]12 | 0.0088 | 0.729 | -0.465 | 0.387 | -0.306 | -0.00723 | 0.111 (inactive) | -0.15 | 0.598 | -0.624 (inactive) | -0.369 | -0.352 (inactive) | -0.274 (inactive) | -0.108 (inactive) | 0.152 (inactive) | -0.264 (inactive) | 0.27 (inactive) | 0.612 (inactive) | -0.245 | -0.172
9 | CCOC(=O)[C@H](Cc1ccccc1)NC(=O)CCC1CC(OC(=O)NCc2cccc3ccccc23)CC2(CCCC(COC(=O)NCc3cccc(C(F)(F)F)c3)O2)O1 (stereo not given in full) | 1.84 | -0.244 | 1.14 | -0.709 | 0.607 | 3.94 | 0.918 (inactive) | -0.284 | -0.868 | -0.106 (inactive) | -0.256 | -0.168 (inactive) | 0.415 (inactive) | -0.873 (inactive) | 0.675 (inactive) | 0.473 (inactive) | 0.213 (inactive) | -0.215 (inactive) | -0.573 | 0.158
